Pol eta inh-1: DNA polymerase eta (human) inhibition; recombinant Pol eta, fluorescent DNA replication assay; Potency, µM (top dose mostly 114 µM), hits mostly inhibitors; Q9Y253; hit rate 1.2% among 390,000
Target sequence (Q9Y253 whole entry, looked up): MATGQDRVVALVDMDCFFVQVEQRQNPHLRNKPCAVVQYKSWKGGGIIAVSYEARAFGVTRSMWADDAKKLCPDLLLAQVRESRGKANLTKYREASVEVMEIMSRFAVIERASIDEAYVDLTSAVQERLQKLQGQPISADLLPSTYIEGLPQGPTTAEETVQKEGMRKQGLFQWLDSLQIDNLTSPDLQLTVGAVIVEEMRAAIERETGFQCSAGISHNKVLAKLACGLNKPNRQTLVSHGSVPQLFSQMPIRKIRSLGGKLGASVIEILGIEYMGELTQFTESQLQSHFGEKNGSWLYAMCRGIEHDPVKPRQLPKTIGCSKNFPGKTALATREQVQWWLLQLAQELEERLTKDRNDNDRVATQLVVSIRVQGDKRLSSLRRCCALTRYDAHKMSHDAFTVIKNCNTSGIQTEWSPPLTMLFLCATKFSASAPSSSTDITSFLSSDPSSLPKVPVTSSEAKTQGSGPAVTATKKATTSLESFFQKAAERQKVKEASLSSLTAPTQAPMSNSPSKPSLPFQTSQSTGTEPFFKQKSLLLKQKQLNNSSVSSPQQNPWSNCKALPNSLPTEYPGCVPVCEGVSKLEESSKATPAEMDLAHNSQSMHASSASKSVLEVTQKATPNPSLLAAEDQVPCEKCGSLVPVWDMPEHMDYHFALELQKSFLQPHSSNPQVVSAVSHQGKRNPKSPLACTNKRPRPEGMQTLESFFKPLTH
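Fluorescent replication assay: 50 nM final substrate added after a 15 min room-temperature compound preincubation with 10 nM enzyme. Signal taken at 0 min and again at 10 min.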
POLI inh: inhibitors of human DNA polymerase iota; hit rate 1% among 390,000; Potency, µM (doses to about 115 µM), hits mostly inhibitors; Q9UNA4; Pol iota fluorescent replication assay, 10 min
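Fluorescent replication assay read twice, at 0 min and 10 min after adding 50 nM (final) substrate. Enzyme (10 nM) and compounds were first incubated 15 min at room temperature; enzyme-free buffer wells were negative controls.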
PI5P4K alpha inh: PI5P4K alpha (human) kinase inhibition | max response, % | PI5P4Kalpha enzyme, ADP-Glo luminescence, 60 min; hits give low values | hit rate 1.2% among 330,000 | P48426; active = max response of -50% or lower; inconclusive = between -30% and -50%; inactive = -30% or higher; note: value at the top dose of about 77 µM
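Single end-point luminescence (ADP-Glo) quantified ADP from PI5P4Kalpha turnover; ATP 5 microM final, 1 h at RT, 0.1% CHAPS and 0.28 mM EGTA in HEPES pH 7.4.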
Pol beta inh: DNA polymerase beta (human) inhibition | P06746 | Pol beta primer extension/strand displacement, fluorescence kinetic | Potency, µM (top dose mostly 114 µM), usual class: inhibitors | hit rate 1.3% among 340,000
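Reaction started by 50 nM substrate onto compound-treated Pol beta (10 nM, 15 min preincubation, room temperature); plates read at 0 min and 10 min. Normalized concentration-effect data fitted by four-parameter Hill equation.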
WRN helicase inh: blocks human WRN helicase. Q14191. WRN helicase unwinding, fluorescent forked duplex, kinetic. Potency, µM (highest dose often 114 µM), actives largely listed as inhibitors. hit rate 0.46% among 360,000. AID 651768; note: nearly all actives have a fitted effect of over 55% in size
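Fluorescence dequenching readout, ex 525 nm/em 598 nm, kinetic mode: forked duplex DNA (100 nM final) with adjacent fluorophore and quencher unwound by WRN (20 nM final) with 2 mM ATP. Compound preincubation 15 min, room temperature.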
Pol kappa inh-1: blocks human DNA polymerase kappa activity | purified Pol kappa, fluorescent DNA synthesis assay, 10 min | Potency, µM (titrated, usually from 107 µM), usual class: inhibitors | hit rate 0.53% among 400,000
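10 nM Pol kappa preincubated 15 min at room temperature with compounds, then reaction started with substrate at 50 nM final. Fluorescence read kinetically at 0 and 10 min; buffer-only wells served as negative control.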
PGK validate: blocks T. brucei phosphoglycerate kinase. hit rate 79% among 500. shares compounds with Pol kappa inh-1. TbPGK coupled GAPDH assay, Kinase-Glo luminescence. AID 686980. Potency, µM (series often up to 57.5 µM), usual class: inhibitors; note: nearly all actives have a fitted effect of over 65% in size
POLI cherry-pick: Confirm cherry-picked inhibitors of human polymerase iota. shares compounds with Pol kappa inh-1. Pol iota primer extension, TAMRA/BHQ fluorescence. Potency, µM, most hits filed as inhibitors. hit rate 77% among 1,500. AID 720496
GALK inh confirm: confirmation of human galactokinase (GALK) inhibitors | shares compounds with Pol eta inh-1 | purified GALK, Kinase-Glo ATP depletion luminescence | Potency, µM (doses to about 115 µM), most hits filed as inhibitors | hit rate 70% among 150 | AID 2015
Redox cycling: counter-screen for GALK inhibitors: redox cycling H2O2 generation. shares compounds with Pol eta inh-1. AID 2035. Phenol red-HRP H2O2 redox cycling, absorbance 600 nm. hit rate 40% among 150. Potency, µM (doses to about 115 µM), most hits filed as inhibitors
HEK293 viability: HEK-293 cytotoxicity, GALK inhibitor secondary. hit rate 10% among 170. Potency, µM (doses to about 46.1 µM), most hits filed as inhibitors. AID 2547. shares compounds with Pol eta inh-1. HEK-293 viability, ATP luminescence (CellTiter-Glo), 24/48 h
Pol kappa inh-2: Pol kappa (human) inhibition, cherry-pick confirmation; hit rate 76% among 920; shares compounds with Pol eta inh-1; purified Pol-kappa, fluorescent strand-displacement substrate; AID 720501; Potency, µM, hits mostly inhibitors
Pol eta inh-2: Pol eta (human) inhibition, cherry-pick confirmation. shares compounds with Pol eta inh-1. Pol eta primer extension, TAMRA/BHQ fluorescence, 10 min. Potency, µM, usual class: inhibitors. hit rate 64% among 2,600
A number is an active result; . = inactive; ? = inconclusive; / = not tested or not shown; [ ] = dose if it differs, or a comment. Hits are enriched below; roughly 2.8% of the tested compounds scored in any of these assays. Unless noted, calls come from the whole dose curve; as a rule, active = well fitted curve in the direction sought with a large enough effect; inconclusive = small, poorly fitted or top-dose-only effect, or another doubt; inactive = no such curve, though single readings can be large; an effect the other way counts as inactive or inconclusive.

SMILES	Pol eta inh-1	POLI inh	PI5P4K alpha inh	Pol beta inh	WRN helicase inh	Pol kappa inh-1	POLI cherry-pick	Pol eta inh-2	others
CN1/C(=C\C=C2C(=O)NC(=S)NC2=O)C(C)(C)c2ccccc21	79µM	.	.	?	.	.	?	85	Pol kappa inh-2=60
COc1ccc(S(=O)(=O)Nc2ccccc2OC)cc1N=Nc1c(O)[nH]c(=S)[nH]c1=O	22µM	?	.	/	?	?	42	?	Pol kappa inh-2=42
COC(=O)c1ccc(NC(=O)c2cccn(Cc3ccccc3C)c2=O)cc1	.	.	/	.	/	.	/	/
Cc1ccc(/C=C2/C(=O)NC(=O)N(C)C2=O)cc1	.	.	.	.	?	.	/	/
COC[C@]12CN(C)C3C4[C@H](OC)[C@H]1C3([C@@H](OC)C[C@H]2O)[C@@H]1C[C@@]2(O)[C@H](OC(=O)c3ccccc3)[C@@H]1[C@]4(OC(C)=O)[C@@H](O)[C@@H]2OC	.	.	.	/	.	.	/	/
CC(N)[C@H](O)c1ccc(O)c(O)c1 (some centres undefined)	3.2µM	2.5µM	/	1.8µM	/	3µM	15	38
Cc1ccc(-c2nc3c(=O)n(C)c(=O)nc-3n(C)n2)cc1	/	.	/	/	/	.	1.7	0.85
Cn1ncnc2c(=O)n(C)c(=O)nc1-2	0.71µM	.	.	?	.[11.6 µM]	.	5.3	5.4	PGK validate=1.5µM;GALK inh confirm=1.1µM;Redox cycling=0.6µM;HEK293 viability=3.1µM
CN1C(=O)NC(=O)/C(=C/c2ccc([N+](=O)[O-])o2)C1=O	3.5µM	?	-82	32µM	?	22µM	6	4.3	PGK validate=2.6µM
Cc1c(C(N)=O)cc([N+](=O)[O-])cc1[N+](=O)[O-]	.	.	.	/	.	.	/	/
CCCCn1c(=O)c(C=Nc2ccc(Cl)cc2)c(O)n(Cc2ccco2)c1=O	.	.	.	.	.	.	/	/
CP(=O)(O)C1=CCNCC1	.	.	/	.	/	.	/	/
C=CCN1C(=O)NC(=O)/C(=C/c2ccoc2)C1=O	10µM	20µM	-69	28µM	50µM	45µM	21	17
CSc1nc(N)c(N=Nc2ccc([As](=O)(O)O)cc2)c(=O)[nH]1	50µM	8.9µM	.	35µM	.[11.6 µM]	.	42	76
CC(=O)Nc1ccc(N=Cc2c(O)n(Cc3ccco3)c(=O)[nH]c2=O)cc1	?	45µM	?	25µM	?	?	60	76	Pol kappa inh-2=?
CN1C(=O)C(=CN2CCN(C(=O)c3ccco3)CC2)C(=O)N(C)C1=S	.	.	.	.	.	.	/	/
Cc1cccc(N2C(=O)/C(=C/c3ccc(N4CCN(C)CC4)o3)C(=O)NC2=S)c1C	20µM	?	.	.	32µM	?	60	30	Pol kappa inh-2=8.4
CCN(CC)c1ccc(/C=C2/C(=O)NC(=O)N(CC3CCCO3)C2=O)cc1 (centres undefined)	.	?	.	.	.	.	/	/
Cc1ccc(C2NC(=S)NC(c3ccc(C)cc3)C23C(=O)NC(=O)NC3=O)cc1 (centres undefined)	.	.	.	.	.	.	/	/
O=c1oc2ccccc2c(O)c1[C@H]1c2ccc(O)cc2Oc2c1c(=O)oc1ccccc21	?	.	.	.	.[11.6 µM]	.	/	?
Cn1cc(C(=O)OCC(=O)NC2CCCCC2)c2ccccc21	.	.	.	/	.	.	/	/
CC(C)c1ccc(N2C(=O)NC(=O)/C(=C/C=C/c3ccco3)C2=O)cc1	11µM	13µM	-66	32µM	50µM	40µM	75	30
O=C(CSc1nnc(NC(=O)c2cccc(F)c2)s1)NCc1ccco1	.	.	.	.	.	.	/	/
COc1cccc(N=Nc2c(O)[nH]c(=S)[nH]c2=O)c1	.	?	?	.	.	.	/	/
Cc1cc(/C=C2\C(=O)NC(=O)N(C)C2=O)c(C)n1-c1ccc2c(c1)OCO2	?	?	?	?	.	.	/	/
SMILES	Pol eta inh-1	POLI inh	PI5P4K alpha inh	Pol beta inh	WRN helicase inh	Pol kappa inh-1	POLI cherry-pick	Pol eta inh-2	others
CCc1ccccc1N1C(=O)/C(=C/c2ccc(N3CCN(C)CC3)o2)C(=O)NC1=S	8.9µM	11µM	?	.	50µM	25µM	60	9.5
C[C@]12CC[C@@H]3c4ccc(O)cc4C[C@@H](CCCCCCCCCS(=O)CCCC(F)(F)C(F)(F)F)[C@H]3[C@@H]1CC[C@@H]2O (some centres undefined)	/	/	/	/	/	.	/	/
Cc1ccc(N2C(=O)NC(=O)/C(=C/c3cnn(-c4ccc(C)cc4)c3)C2=O)cc1	.	.	.	.	.	.	/	/
CC1(C)OC(c2ccccc2)=C/C(=C/C=C2C(=O)NC(=S)NC2=O)O1	?	?	?	50µM	8.9µM	?	67	76
COc1ccc(N2C(=O)/C(=C/c3ccc(C)o3)C(=O)NC2=S)c(OC)c1	10µM	11µM	?	40µM	?	50µM	47	17	Pol kappa inh-2=3.4
C=CCNc1nnc(Sc2ncccc2[N+](=O)[O-])s1	.	.	.	.	.	.	/	/
Cc1ccc(N2C(=O)NC(=O)/C(=C/c3ccoc3)C2=O)cc1	3.2µM	7.9µM	-83	?	32µM	22µM	12	17	PGK validate=0.92µM
CCc1ccc(N2C(=O)NC(=O)/C(=C\C=C\c3ccco3)C2=O)cc1	20µM	7.1µM	?	?	?	35µM	38	30	Pol kappa inh-2=15
C[C@H](N)Cc1ccccc1	/	/	/	/	/	.[19.4 µM]	/	/
